Measurements as given in PubChem BioAssay (NCATS).
“And” between values parts separate entries of the source, which are not always exact repeats. Identical values can stand only once. Records with an inconclusive call do not appear. Unmarked numbers belong to inactive results. The source made the active and inactive calls. Calls come from the whole dose curve; as a rule, active = well fitted curve in the direction sought with a large enough effect; inconclusive = small, poorly fitted or top-dose-only effect, or another doubt; inactive = no such curve, though single readings can be large; an effect the other way counts as inactive or inconclusive.

Columns and labels:
[1] = Viability qHTS for spleen associated tyrosine kinase inhibitor (SYKi) naive MV4-11 cells (AID 1963823); note: nearly all actives have a fitted effect of over 40% in size
In short: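 SYKi-naive MV4-11 AML cells, 500 per well, were exposed to library compounds for 72 hr at 37 C, 5% CO2. Viability was then read by CellTiter-Glo luminescence after 10 min at room temperature.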

[2] = Viability qHTS for spleen associated tyrosine kinase inhibitor (SYKi) drug resistant MV4-11 cells (AID 1963824); note: nearly all actives have a fitted effect of over 35% in size
In short: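 SYK-inhibitor-resistant MV4-11 AML cells were seeded at 500 per well onto compound and cultured 72 hours (37 °C, 5% CO2). CellTiter-Glo was then added, and after 10 min at room temperature, luminescence gave viability.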

[3] = Quantitative highthroughput screen to assess conditional lethalithy of NOMO1 cells grown in RPMI1640 with untreated serum (RPMI+s) (AID 1963876); note: nearly all actives have a fitted effect of over 35% in size;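 for Viability: 100% = DMSO wells and 0% = empty wells without cells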
In short: (§1)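 Each medium arm—HPLM with 10% dialyzed FBS, or RPMI1640 with 5 mM glucose and 10% untreated or dialyzed FBS—was screened against an 11-point, 3-fold compound titration for 48 h at 37 °C, with CellTiter-Glo luminescence as endpoint.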

[4] = Quantitative highthroughput screen to assess conditional lethalithy of NOMO1 cells grown in Human Plasma-Like Medium with dialyzed fetal bovine serum (HPLM+ds) (AID 1963878); note: nearly all actives have a fitted effect of over 35% in size;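 for Viability: 100% = DMSO wells and 0% = empty wells on each plate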
In short: as §1

[5] = Quantitative highthroughput screen to assess conditional lethalithy of SEM cells grown in Human Plasma-Like Medium with dialyzed fetal bovine serum (HPLM+ds) (AID 1963882); note: nearly all actives have a fitted effect of over 35% in size; for Viability: series mostly up to about 46 µM
In short: as §1

[6] = Quantitative highthroughput screen to assess conditional lethalithy of SEM cells grown in RPMI1640 with unreated serum (RPMI+s) (AID 1963883); note: nearly all actives have a fitted effect of over 35% in size;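 for Viability: 100% = DMSO wells and 0% = empty wells without cells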
In short: as §1

[7] = Quantitative highthroughput screen to assess conditional lethalithy of SEM cells grown in RPMI1640 with dialyzed fetal bovine serum (RPMI+ds) (AID 1963884); note: nearly all actives have a fitted effect of over 35% in size;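 for Viability: series mostly up to about 46 µM; 100% = DMSO control wells and 0% = empty wells without cells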
In short: as §1

[8] = Cellular viability qHTS for adrenocortical cancer (ACC) cell line SW-13 (AID 1963989); conditions: SW-13 ACC cells viability, CellTiter-Glo, 48 h; activity (max response): hits give low values; note: nearly all actives have a fitted effect of over 65% in size;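 for activity (max response): cells grown in serum-free medium with ITS supplement; % is set by controls: 0 for no effect and ±100 for the full control effect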
In short: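 Compound titrations (up to 46 uM final, in DMSO) were applied to SW-13 cells for 48 h at 37C/5% CO2. Reading used CellTiter-Glo after 20 min at room temperature; fitted curves yielded IC50 and efficacy.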

[9] = Cellular viability qHTS for adrenocortical cancer (ACC) cell line NCI-H295R (AID 1963990); note: nearly all actives have a fitted effect of over 60% in size
In short: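 Readout: CellTiter-Glo luminescence, 20 min RT. Exposure: 48 h, 37C/5% CO2. Cells: NCI-H295R, ITS-DMEM serum-free. Range: up to 46 uM. Analysis: 4PL fit, IC50 plus efficacy.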

[10] = Quantitative highthroughput screen to assess conditional lethalithy of P12 Ichikawa cells grown in Human Plasma-Like Medium with dialyzed fetal bovine serum (HPLM+ds) (AID 1963879); conditions: Potency: viability; note: nearly all actives have a fitted effect of over 35% in size; for Viability: series mostly up to about 46 µM
In short: as §1

[11] = Quantitative highthroughput screen to assess conditional lethalithy of P12 Ichikawa cells grown in RPMI1640 with dialyzed fetal bovine serum (RPMI+ds) (AID 1963880); conditions: Potency: P12-Ichikawa viability; note: nearly all actives have a fitted effect of over 35% in size;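 for Viability: 100% = DMSO wells and 0% = empty wells on each plate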
In short: as §1

[12] = Quantitative highthroughput screen to assess conditional lethalithy of P12 Ichikawa cells grown in RPMI1640 with untreated serum (RPMI+s) (AID 1963881); conditions: Potency: viability; note: nearly all actives have a fitted effect of over 35% in size;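 for Viability: series mostly up to about 46 µM; 100% = DMSO wells and 0% = empty wells without cells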
In short: as §1
Potency is the fitted concentration of half-maximal effect.

SMILES: NC(=O)[C@@H](CCC(F)(F)F)N(Cc1ccc(-c2ncon2)cc1F)S(=O)(=O)c1ccc(Cl)cc1
- Potency [1]: 20.9 µM (active)
- Potency [2]: 18.6 µM (active)
- Potency [3]: inactive
- Potency [4]: 20.9 µM (active)
- Potency [5]: 23.5 µM (active)
- Potency [6]: 16.6 µM (active)
- Potency [7]: 18.7 µM (active)
- Potency [8]: 28.2 µM (active)

SMILES: Clc1ccccc1C(c1ccccc1)(c1ccccc1)n1ccnc1
- Potency [1]: 5.25 µM (active)
- Potency [2]: 5.25 µM (active)
- Potency [3]: inactive
- Potency [4]: inactive
- Potency [5]: inactive
- Potency [8]: 16.4 µM (active)
- Potency [9]: 23.1 µM (active)

SMILES: COc1c(Cl)cc2c([nH]c3cnccc32)c1NC(=O)c1cccnc1C
- Potency [1]: 20.9 µM (active)
- Potency [2]: 18.6 µM (active) and 20.6 µM (active)
- Potency [3]: inactive
- Potency [4]: inactive
- Potency [10]: inactive
- Potency [11]: inactive
- Potency [12]: inactive
- Potency [5]: inactive
- Potency [7]: inactive
- activity (max response) [8]: -4.78%
- Potency [9]: inactive

SMILES: CNC(=O)Nc1ccc(-c2nc(N3CC4CCC(C3)O4)c3cnn(C4CCC5(CC4)OCCO5)c3n2)cc1
- Potency [1]: 0.0742 µM (active)
- Potency [2]: 0.166 µM (active)
- Potency [3]: 0.059 µM (active)
- Potency [6]: 0.0418 µM (active)
- Potency [9]: 0.282 µM (active)

SMILES: NC(N)=NC(=O)c1nc(Cl)c(N)nc1N
- Potency [1]: 5.39 µM (active) and 841 nM (active)
- Potency [2]: 12.1 µM (active) and 668 nM (active)
- Potency [3]: 0.935 µM (active)
- Potency [11]: 13.2 µM (active)
- Potency [12]: 4.69 µM (active)
- Potency [5]: inactive
- Potency [6]: inactive
- Potency [7]: inactive
- activity (max response) [8]: -8.19% and -7.03%

SMILES: C=CC(=O)Nc1cccc(Oc2nc(Nc3ccc(N4CCN(C)CC4)cc3OC)ncc2Cl)c1
- Potency [1]: 1.64 µM (active) and 1.66 µM (active)
- Potency [2]: 2.06 µM (active) and 2.95 µM (active)
- Potency [3]: inactive
- Potency [6]: 3.72 µM (active)
- Potency [8]: 8.91 µM (active)
- Potency [9]: 8.91 µM (active)

SMILES: CC(C(=O)O)c1ccc2c(c1)CC(=O)c1ccccc1S2 (stereo unspecified)
- Potency [1]: inactive
- Potency [2]: inactive
- Potency [3]: 7.43 µM (active)
- Potency [11]: 10.5 µM (active)
- Potency [12]: 9.35 µM (active)
- Potency [5]: inactive
- Potency [6]: inactive
- Potency [7]: inactive
- activity (max response) [8]: -16.4% and 14.9%
- Potency [9]: inactive

SMILES: CS(=O)(=O)N1CCc2c(-c3cnc(N)nc3)nc(N3CCOCC3)nc21
- Potency [1]: 1.86 µM (active)
- Potency [2]: 4.17 µM (active)
- Potency [3]: 8.33 µM (active)
- Potency [10]: inactive
- Potency [6]: 4.69 µM (active)
- Potency [9]: 0.708 µM (active)

SMILES: O=C(O)Cc1cccc(OCCCN(Cc2cccc(C(F)(F)F)c2Cl)CC(c2ccccc2)c2ccccc2)c1
- Potency [1]: 20.9 µM (active)
- Potency [2]: 16.6 µM (active)
- Potency [3]: inactive
- Potency [10]: inactive
- Potency [11]: inactive
- Potency [12]: inactive
- Potency [5]: inactive
- Potency [6]: inactive
- Potency [7]: inactive
- Potency [9]: 22.4 µM (active)

SMILES: CCc1nc(N)nc(N)c1-c1ccc(Cl)cc1
- Potency [1]: 3.76 µM (active)
- Potency [2]: 3.76 µM (active) and 2.63 µM (active)
- Potency [3]: inactive
- Potency [10]: 1.87 µM (active)
- Potency [12]: 10.5 µM (active)
- Potency [6]: inactive
- Potency [8]: 1.46 µM (active) and 3.98 µM (active)
- Potency [9]: 2.59 µM (active) and 1.78 µM (active)

SMILES: COc1ccc2c(c1)c(C1=C(c3c[nH]c4ccccc34)C(=O)NC1=O)cn2CCCN(C)C
- Potency [1]: 0.148 µM (active)
- Potency [2]: 0.332 µM (active)
- Potency [3]: inactive
- Potency [10]: inactive
- Potency [12]: inactive
- Potency [8]: 15.8 µM (active)

SMILES: Cc1ccc(C(=O)N(CCCN)[C@@H](c2nc3cc(Cl)ccc3c(=O)n2Cc2ccccc2)C(C)C)cc1
- Potency [1]: 0.0042 µM (active)
- Potency [2]: 0.0037 µM (active)
- Potency [3]: 0.0013 µM (active)
- Potency [10]: 0.0013 µM (active)
- Potency [11]: 0.0021 µM (active)
- Potency [12]: 0.0013 µM (active)
- Potency [5]: 0.0012 µM (active)
- Potency [6]: 0.0012 µM (active)
- Potency [7]: 0.0013 µM (active)
- Potency [8]: 0.01 µM (active)
- Potency [9]: 0.0794 µM (active)

SMILES: O=C(O)Cn1nnc(-c2cc(N3CCC(Oc4cc(F)ccc4Br)CC3)no2)n1
- Potency [1]: inactive
- Potency [2]: 0.103 µM (active)
- Potency [3]: 1.05 µM (active)
- Potency [10]: 9.35 µM (active)
- Potency [11]: 11.8 µM (active)
- Potency [12]: 9.35 µM (active)
- Potency [6]: inactive
- Potency [7]: inactive
- Potency [9]: inactive

SMILES: C#Cc1cccc(Nc2ncnc3cc(OCCOC)c(OCCOC)cc23)c1
- Potency [1]: 3.76 µM (active) and 1.86 µM (active)
- Potency [2]: 6.68 µM (active) and 2.31 µM (active)
- Potency [3]: inactive
- Potency [8]: 4.11 µM (active) and 8.91 µM (active)
- Potency [9]: 6.51 µM (active)

SMILES: Cc1ccc(S(=O)(=O)OCC(=O)Nc2ccc(C(=O)O)c(O)c2)cc1
- Potency [1]: inactive
- Potency [2]: inactive
- Potency [3]: inactive
- Potency [6]: 16.6 µM (active)
- activity (max response) [8]: 6.62%
